Data published in publication PMC8384837, “Expanding the binding specificity for RNA recognition by a PUF domain”.

Biological target: PUM1 PUF domain R4-PFC (Homo sapiens, UniProt Q14671 828-1176, N971P;H972F;Q975C)
Test: yeast three-hybrid, YBZ-1, SC-Leu-His + 0.5 mM 3-AT, 4 days
Settings: tags: N-Gal4 AD-HA kept; label: inside an RPR1-promoter hybrid RNA with tandem MS2 sites; ssRNA
Method in brief: (§1)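 The interaction score is the logarithmic change in variant frequency from input to selection. It uses log2, with a pseudocount of 1 for absent variants, and frequencies came from PCR-amplified, Illumina-sequenced repeat regions. The libraries were Pumilio-1 PUF domains randomized at the three base-contacting residues per repeat, co-expressed with matching RNA elements in strain YBZ-1 (LexA–MS2 coat fusion, HIS3 reporter). Plating lasted four days on SC-Leu (input) or SC-Leu-His + 0.5 mM 3-AT (selection).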

Sequence	binding signal
GGCUAGAACUAGUGGAUCCCCCGGCGCCCGGCGGCUCGAGCCCGGGUAAGUGUAAAUAGUCUGCAUGCCGCCGGGCGCCAUGCCUGCAGGUCGACUCUAGAAAACAUG	7.66 log2 enrichment (interaction score)
GGCUAGAACUAGUGGAUCCCCCGGCGCCCGGCGGCUCGAGCCCGGGUAAGUGUAUAUAGUCUGCAUGCCGCCGGGCGCCAUGCCUGCAGGUCGACUCUAGAAAACAUG	7.01 log2 enrichment (interaction score)
GGCUAGAACUAGUGGAUCCCCCGGCGCCCGGCGGCUCGAGCCCGGGUAAGUGUACAUAGUCUGCAUGCCGCCGGGCGCCAUGCCUGCAGGUCGACUCUAGAAAACAUG	5.29 log2 enrichment (interaction score)

Biological target: PUM1 PUF domain R5-RRY (Homo sapiens, UniProt Q14671 828-1176, C1007R;Q1011Y)
Test: as above
Settings: tags: N-Gal4 AD-HA kept; label: inside an RPR1-promoter hybrid RNA with tandem MS2 sites; ssRNA
Method in brief: as §1

Sequence	binding signal
GGCUAGAACUAGUGGAUCCCCCGGCGCCCGGCGGCUCGAGCCCGGGUAAGUGUAAAUAGUCUGCAUGCCGCCGGGCGCCAUGCCUGCAGGUCGACUCUAGAAAACAUG	1.18 log2 enrichment (interaction score)
GGCUAGAACUAGUGGAUCCCCCGGCGCCCGGCGGCUCGAGCCCGGGUAAGUGUCAAUAGUCUGCAUGCCGCCGGGCGCCAUGCCUGCAGGUCGACUCUAGAAAACAUG	4.32 log2 enrichment (interaction score)
GGCUAGAACUAGUGGAUCCCCCGGCGCCCGGCGGCUCGAGCCCGGGUAAGUGUUAAUAGUCUGCAUGCCGCCGGGCGCCAUGCCUGCAGGUCGACUCUAGAAAACAUG	3.28 log2 enrichment (interaction score)

Biological target: PUM1 PUF domain R4-NRG (Homo sapiens, UniProt Q14671 828-1176, H972R;Q975G)
Test: as above
Settings: tags: N-Gal4 AD-HA kept; label: inside an RPR1-promoter hybrid RNA with tandem MS2 sites; ssRNA
Method in brief: as §1

Sequence	binding signal
GGCUAGAACUAGUGGAUCCCCCGGCGCCCGGCGGCUCGAGCCCGGGUAAGUGUAAAUAGUCUGCAUGCCGCCGGGCGCCAUGCCUGCAGGUCGACUCUAGAAAACAUG	3.35 log2 enrichment (interaction score)
GGCUAGAACUAGUGGAUCCCCCGGCGCCCGGCGGCUCGAGCCCGGGUAAGUGUAUAUAGUCUGCAUGCCGCCGGGCGCCAUGCCUGCAGGUCGACUCUAGAAAACAUG	2.73 log2 enrichment (interaction score)
GGCUAGAACUAGUGGAUCCCCCGGCGCCCGGCGGCUCGAGCCCGGGUAAGUGUACAUAGUCUGCAUGCCGCCGGGCGCCAUGCCUGCAGGUCGACUCUAGAAAACAUG	0.43 log2 enrichment (interaction score)
